HT1080 IDH1KD tx – HT-1080 IDH1 knockdown cell toxicity (counter line). HT-1080 IDH1 knockdown viability, ATP luminescence, 48 h. Potency, µM (top dose mostly 46.1 µM), inactives show top-dose activity, negative = toxicity, actives largely listed as cytotoxic. actives 2% (n = 360,000). AID 686971;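 note: potency is the fitted concentration of half-maximal effect; 0% = DMSO wells and -100% = cell-free medium wells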
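% activity derives from luminescence (CellTiter-Glo), normalised to DMSO and no-cell wells. HT-1080-IDH1KD cells, 750/well, had 48 h compound exposure at 37 °C.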
KB-3-1 cytotox – KB-3-1 parental cell cytotoxicity; KB-3-1 viability, CellTiter-Glo ATP luminescence, 72 h; Potency, µM (doses to about 46.1 µM), usual class: cytotoxic; actives 1.4% (n = 400,000); AID 1347075; note: potency is the fitted concentration of half-maximal effect; nearly all actives have a fitted effect of over 60% in size
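Multi-concentration cytotoxicity screen in KB-3-1 cells grown in DMEM lacking phenol red with 10% FBS. After 72 h at 37 °C with compound, ATP-dependent luminescence was recorded.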
KB-V1 cytotox – KB-V1 MDR subline cytotoxicity; KB-V1 MDR cells viability, CellTiter-Glo, 72 h; Potency, µM (titrated, usually from 46.1 µM), actives largely listed as cytotoxic; actives 3.4% (n = 400,000); AID 1347076; note: potency is the fitted concentration of half-maximal effect; nearly all actives have a fitted effect of over 60% in size
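Luminescent ATP read-out (CellTiter-Glo, 10 min) measures survival of drug-selected KB-V1 MDR cells after 72 h, 37 degrees C compound exposure. Medium: phenol-red-free DMEM, 10% FBS. Values from fitted concentration-response curves.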
HT1080-NT tox – kills 2HG-producing HT-1080-NT fibrosarcoma cells; HT-1080-NT fibrosarcoma viability, CellTiter-Glo ATP luminescence, 48 h; Potency, µM (top dose mostly 46.1 µM), for inactives: at the top dose activity, negative = less viability, most hits filed as cytotoxic; AID 686970; actives 1.6% (n = 360,000);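 note: NT is the 2HG producing partner of a matched IDH1 knockdown line; potency is the fitted concentration of half-maximal effect; 0% = DMSO-treated cells and -100% = media-only wells without cells; nearly all actives have a fitted effect of over 55% in size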
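HT-1080-NT; 750 cells/well; 5% FBS RPMI; 48 h compound, 37 degrees C; CellTiter-Glo luminescence; curve fitting and curve-class assignment.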
IL-1B inflam inh – blocks inflammasome-driven IL-1 beta release. activity change, % at 57.5 µM. THP-1 LPS/ATP IL-1B secretion, AlphaLISA, 16 h; stronger effect = lower value. actives 4.7% (n = 360,000). AID 743279; in the data active = activity change below about -50%; inconclusive = mostly about -30% to -49%
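Secreted IL-1B measured by AlphaLISA bead assay after 16 h compound exposure of THP-1 cells; compounds (final up to 57.5 uM) added 1 h before LPS (250 ng/mL) and ATP (1.25 mM) stimulation; lower signal means less secretion.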
* = called active by the depositor; i = inactive; ? = inconclusive; / = no result given; [ ] = another dose, or the depositor's remark. A selection: hits, their analogues and other compounds. The true share with any hit is near 8.8%. Unless noted, calls come from the whole dose curve; as a rule, active = well fitted curve in the direction sought with a large enough effect; inconclusive = small, poorly fitted or top-dose-only effect, or another doubt; inactive = no such curve, though single readings can be large; an effect the other way counts as inactive or inconclusive. Unless noted, % is set by controls: 0 for no effect and ±100 for the full control effect.

SMILES | HT1080 IDH1KD tx | KB-3-1 cytotox | KB-V1 cytotox | HT1080-NT tox | IL-1B inflam inh
O=C(Cc1c(F)cccc1Cl)Nc1ccc(S(=O)(=O)NCC2CCCO2)cc1 (stereo not given) | -7% | i | i | 17% | -3
COCCn1c(=S)[nH]c2cc(C(=O)NCCCN3CCOCC3)ccc2c1=O | 9% | i | i | -2% | 54
CC(=O)Nc1ccc(N2C(C(C)=O)=NN(c3ccc(Cl)cc3)C2c2sccc2C)cc1 (stereo not given) | 7.9µM* | i | ? | ? | -7
O=C(NCc1ccc(F)cc1)c1cc(C2CCCCN2C(=O)c2ccc3c(c2)CCO3)on1 (stereo not given) | -14% | 21µM* | ? | 2% | -9
COc1ccc(C=O)cc1COc1ccc2c(c1)OCO2 | 23µM* | ? | ? | ? | 47
COCCN1Cc2cc3cc(C)ccc3nc2SC1=Nc1ccc(OC)cc1 | -7% | i | i | -11% | -53*
O=C(Nc1ccc2ccccc2c1)c1cccc2ccccc12 | 3% | i | i | 5% | -1
CN(C)CCCNc1nccc(N2CCN(C)CC2)n1 | / | i | i | / | /
Cc1cc2cc(C(c3nnnn3Cc3ccccc3)N3CCc4ccccc43)c(=O)[nH]c2cc1C (stereo not given) | -29% | i | 8.2µM* | -29% | 8
Cc1ccc(-c2nc(NCCCO)c3ccccc3n2)cc1 | ? | i | ? | ? | ?
COc1ccc(-n2cc3c(c2-c2cccc(Br)c2)c(=O)n(C)c(=O)n3C)cc1OC | / | i | i | / | /
CCOc1ccccc1C(=O)OCC(=O)Nc1cccc(S(=O)(=O)NC2=NCCCCC2)c1 | 6% | i | i | 2% | 4
CN(C)C(CNC(C(=O)Nc1ccc(F)cc1)c1ccccc1)c1ccccc1 (stereo not given) | -27% | i | ? | -27% | -80*
CC(=O)N1N=C(c2ccc(C(C)(C)C)cc2)OC1(C)C | -18% | i | i | -18% | 0
COc1ccc(C(=O)N2CCN(c3cccc(Cl)c3)CC2)c(OC)c1 | ? | 15µM* | ? | 15µM* | 2
O=C(NCc1ccccc1)C(c1ccncc1)N(C(=O)c1csnn1)c1cccc(F)c1 (stereo not given) | -8% | i | i | 13% | 8
Cc1cc(SCC(=O)NCc2ccccc2Cl)nc(=O)[nH]1 | / | i | i | / | /
CCOc1ccc(CN(C)C(=O)CN2C(=O)NC(c3ccccc3)(c3ccccc3)C2=O)cc1 | ? | i | i | ? | -59*
COc1ccccc1-c1ccc(SCc2ccccc2F)nn1 | -20% | i | ? | -7% | -60*
CCCc1nc2cc3c(cc2[nH]1)n(C)c(=O)n3C | ? | i | i | 27% | 8
O=C(CC1N=C2c3ccccc3N=C(SCC(=O)Nc3cccc(C(F)(F)F)c3)N2C1=O)NCc1cccs1 (stereo not given) | / | i | i | / | /
Cc1ccc(NC(=O)CN2c3cccc4cccc(c34)S2(=O)=O)cc1S(=O)(=O)N1CCOCC1 | -10% | ? | 3.7µM* | -4% | 14
Cc1nc(-c2cccc(NC(=O)c3ccc(-n4cccn4)cc3)c2)cs1 | -7% | i | ? | 4%[9.24 µM] | -51*
CN(C)S(=O)(=O)c1ccc(-c2csc(N/N=C/c3ccc(O)cc3)n2)cc1 | 4.1µM* | 21µM* | 15µM* | 9.2µM* | -103*
CC(C)Cn1c2c(c(O)c(C(=O)Nc3nccs3)c1=O)CCCC2 | ? | ? | 7.3µM* | 4% | 8
COc1ccc(C2=NOC(C(=O)N3CCCCCC3)C2)cc1OC (stereo not given) | 5% | i | 18µM* | 0% | 11
CCCc1cc(=O)n2[nH]c(NCc3ccccc3OC)nc2n1 | / | i | ? | / | /
c1ccc(-c2nc(N3CCOCC3)c3ccccc3n2)nc1 | -5% | i | ? | -4% | 3
CC(=O)Nc1ccc(-c2ccnc3c2CC(C(=O)NCC2CCOCC2)O3)cc1 (stereo not given) | ? | 5.8µM* | i | ? | 40
